# Screening data deposited in PubChem BioAssay by Sanford-Burnham Center for Chemical Genomics.
# pCIP destab: p/CIP-EGFP fusion destabilizers, primary screen, fluorescence, F442A cells. Q05BA5. 16 h. decrease of EGFP signal, % at 10 µM. 290,000 compounds, 0.01% hits. AID 1984, 2009;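 active means EGFP signal decrease of at least 30% at 10 µM or well 3 SD below plate mean, unless failing retest; inactive means the rest, including hits failing retest or dose response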
# FAS TE block: FAS thioesterase domain inhibitors, primary screen, biochemical, fluorescence intensity, uHTS; recombinant FAS-TE, OMFH fluorogenic substrate, fluorescence endpoint; inhibition, % at 15 µM; 360,000 compounds, 0.67% hits; AID 602261, 2012;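 active means compounds whose normalised, plate-corrected inhibition of enzyme fluorescence in the single-dose primary screen is 50% or more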;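 further: 0% = DMSO with enzyme and 100% = substrate without enzyme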
# GRIN3A LBD mod: binders of NR3A ligand-binding domain, primary screen, biophysical, differential scanning fluorimetry, uHTS; Tm shift relative to glycine control, % at 25 µM; NR3A LBD differential scanning fluorimetry, Tm shift; 0% = protein alone, 100% = glycine-bound protein; 340,000 compounds, 2.5% hits; Glutamate receptor ionotropic, NMDA 3A (GRIN3A) ligand-binding domain;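 active means melting temperature shift of at least 10% of the positive control shift, at one fixed dose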
# MIN6 prolif: inducers of MIN6 beta-cell proliferation, primary screen, ATP luminescence, uHTS | proliferation, % at 10 µM | MIN6 cells proliferation, ATPlite luminescence, 48 h; cells starved in 0.2% serum; 100% = growth in 10% serum | AID 2380, 2010 | 330,000 compounds, 0.29% hits;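 active means compounds whose signal lies at least 3.5 SD above the mean of all wells on their plate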;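 further: 0% = DMSO-treated cells in low-serum medium and 100% = 10% serum control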
# MPTP block: mitochondrial permeability transition pore inhibitors, primary screen, biochemical, isolated mouse mitochondria, absorbance | AID 602449, 2012 | Ca2+ swelling absorbance, 30 min | inhibition, % at 10 µM | 360,000 compounds, 1.4% hits;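 active means inhibition of 50% or more, scaled per plate between neutral and stimulator controls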;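 further: 0% = DMSO wells given calcium and 100% = 1 mM EGTA wells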
# MPTP counter: fluorescence retest of MPTP screen hits in isolated mitochondria, single concentration; shares compounds with MPTP block; membrane potential, Rhodamine 123 fluorescence; inhibition, % at 10 µM; 5,000 compounds, 78% hits; in the data active means inhibition above about 22%;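 further: 0% = DMSO vehicle and 100% = positive control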
# MPTP swell DR: mitochondrial permeability transition pore inhibitors, dose response, biochemical, absorbance, uHTS hits; shares compounds with MPTP block; isolated mitochondria swelling; IC50, µM; 780 compounds, 58% hits; AID 651561, 2012; in the data active means IC50 below about 20 µM
# MPTP counter DR: fluorescent counter-screen in isolated mitochondria, dose response, counter-screen for MPTP inhibitor project, biochemical, fluorescence, uHTS hits; shares compounds with MPTP block; AID 651564, 2012; 780 compounds, 49% hits; isolated mitochondria counterscreen, fluorescence read-out; IC50, µM; in the data active means IC50 below about 80 µM
# * = called active by the depositor; i = inactive; x = no result given. Shown are actives, neighbours in structure and some others; about 4.1% of the full set was active somewhere.
SMILES,pCIP destab,FAS TE block,GRIN3A LBD mod,MIN6 prolif,MPTP block,MPTP counter,others
CCN(CC)S(=O)(=O)c1cccc(-c2nn(-c3ccccc3)cc2/C=C(\C#N)C(=O)NCc2ccco2)c1,-10,16,2,-1,1,x,
CCCCNC(=S)Nc1ccc(C(F)(F)F)cc1,-27,19,-2,-6,102*,82*,
Cc1c(CC(=O)Nc2ccc(Cl)cc2)sc2ccc(Cl)cc12,6,9,28*,-2,88*,91*,
CCn1c(C)nc2cc(C(=O)N/N=C/c3ccc(O)cc3)ccc21,-15,-4,-2,-3,-1,x,
CCc1ccccc1NC(=O)Nc1cc(F)ccc1F,-7,12,-8,0,58*,88*,
CC(=O)c1cccc(NC(=O)c2ccc(NS(C)(=O)=O)cc2)c1,8,-3,-7,4,1,x,
Cc1cc2oc3cc(NCCC4CCCN4C)ccc3c(=O)c2cc1C (stereo not given),x,-1,-10,-8,94*,-23,
Cc1ccc(C(=O)O/N=C2\CCSc3ccc(C)cc32)cc1,4,27,2,-1,1,x,
Cc1nc2ccccn2c1C(=O)NNS(=O)(=O)c1ccc(C(C)(C)C)cc1,-10,-6,-4,-2,76*,72*,
O=C(CNC(=O)c1cccs1)c1ccc(Br)cc1,2,-4,1,-2,-1,x,
Cc1csc2ncnc(NC3CCN(Cc4ccccc4)CC3)c12,-12,2,-1,-6,92*,87*,
CCC(c1nnnn1-c1ccc2c(c1)OCCO2)N1CCN(c2cccc(C)c2C)CC1 (stereo not given),x,26,x,x,1,x,
COc1cc(CNC2CCCC2)cc(Cl)c1OCc1ccccc1Cl,-1,-2,-1,-7,82*,-11,
COc1ccccc1CN1CC(C(=O)NCc2cc(C(C)C)no2)CCC1=O (stereo not given),-3,-5,-2,0,0,x,
COc1cccc(NC(=O)Nc2ccc(C(C)(C)C)cc2)c1,-16,18,18*,-5,79*,81*,
Nc1ccccc1-c1ccccc1N,-7,-7,0,0,1,x,
O=C(Nc1ccccc1)OCCNC(=O)c1cccc(Cl)c1,-11,-1,-8,-2,3,x,
CC1(C(=O)Nc2ccc3c(c2)OCCO3)CSCC(=O)N1CCc1ccccc1F (stereo not given),x,x,x,x,-1,x,
Cc1ccc2nc(N(CCCN(C)C)C(=O)CCc3ccccc3)sc2c1,-17,9,-1,x,102*,-10,MPTP swell DR=3.7*;MPTP counter DR=>80
c1ccc2cc(CSCc3nc4ccccc4[nH]3)ccc2c1,-4,7,-6,0,88*,88*,
CCOC(=O)C1(CCOc2ccccc2)CCN(Cc2cccc(OC)c2O)CC1,6,-11,1,-3,3,x,
O=C(Nc1ccc(Cl)cc1)Nc1nnc(CSc2ccc(Cl)cc2)s1,-2,6,27*,-6,85*,63*,
O=C(c1cc(C(=O)NCCc2ccccc2)c(=O)n(CCc2ccccc2)c1)c1cc(Cl)ccc1O,-11,28,13*,-5,98*,79*,
CC(=O)Nc1ccc(CN(C)c2c(C)nc3ccc(C(=O)N(C)Cc4ccco4)cn23)cc1,x,-6,x,x,-4,x,
COc1cc([N+](=O)[O-])cc(/C=N/NC(=O)Cn2nccc2C)c1O,10,10,0,-2,-3,x,
SMILES,pCIP destab,FAS TE block,GRIN3A LBD mod,MIN6 prolif,MPTP block,MPTP counter,others
CCOc1ccccc1NC(=O)c1cc(C(=O)Nc2ccccc2OCC)cc(N2C(=O)CCC2=O)c1,-4,11,-1,2,2,x,
CC(C)(C)c1cccc(Cn2nnc3ccccc32)c1O,x,14,-11,-8,82*,97*,
CC(O)(c1ccccc1)c1nc(-c2cccc(C#N)c2)cs1 (stereo not given),x,10,x,x,-1,x,
CCOC(=O)c1c(C)[nH]c(C(=O)N/N=C/c2ccc(Br)cc2)c1C,-19,-9,5,-6,99*,76*,
CCOC(=O)c1ccc(NC(=S)NCCc2ccccc2F)cc1,-14,24,11*,-6,78*,89*,
Cc1nc(C)c(CCNC(=O)c2ccccc2Br)s1,-7,-15,-2,-4,0,x,
CCCC(c1nnnn1CCOC)N1CCN(Cc2ccccc2)CC1 (stereo not given),-2,-17,0,-2,-1,x,
COC(=O)c1ccc(Cn2cnc3c(Cl)ncnc32)cc1,x,-10,0,x,0,x,
COc1ccc(C(=O)Nc2ccc3ccccc3c2)cc1OC,1,9,8,-3,2,x,
O=C(Nc1ccc(Cl)cc1)N[C@@H]1c2c(ccc3ccccc23)OC[C@@H]1CO,-6,21,26*,-5,93*,74*,
Cc1cc(OC(F)F)ccc1NC(=O)Nc1ccc([N+](=O)[O-])cc1,-8,9,3,-3,99*,86*,
O=C1/C(=C/c2ccc(O)cc2)SC(=S)N1CC1CCCO1 (stereo not given),-19,-11,2,-3,60*,70*,
Cc1ccc(S(=O)(=O)N2CCOCC2)cc1C(=O)NCCCN1CCCC1=O,x,-2,x,x,-3,x,
CC1=C2C3OC(=O)C(C)C3CCC2(C)C=C(Br)C1=O (stereo not given),x,-4,x,x,0,x,
Cc1cc(NC(=O)Nc2cccc(Cl)c2)n(-c2ccccc2)n1,-4,3,-5,-2,58*,86*,
CC(=O)c1cccc(NS(=O)(=O)c2ccc(-c3cnc(C4CC4)o3)cc2)c1,-15,0,-8,-8,94*,94*,
COc1ccc(/C=C/c2noc(-c3ccccc3O)n2)cc1,0,-1,-2,-3,2,x,
COc1cc(/C=C/c2ccc3cccc([N+](=O)[O-])c3n2)ccc1OCC(=O)O,-8,-1,2,-1,1,x,
